Source: PubChem BioAssay
Many of the other results were omitted from the sample, so hits are more common in it than they were.
LmPK inhibitor: inhibitors of Leishmania mexicana pyruvate kinase. Q27686. purified LmPK, Kinase-Glo ATP luminescence, 1 h. Potency, µM (top dose mostly 57.5 µM), usual class: inhibitors. actives 0.37% (n = 290,000)
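Screened at intermediate enzyme activity to detect both inhibitors and activators: LmPK at 0.1 nM, with a 0.5 nM enzyme column as activation reference. PEP 0.5 mM, ADP 0.1 mM; ATP detected by luminescence after 1 h.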
FBPA Giardia inh: inhibitors of Giardia lamblia fructose-1,6-bisphosphate aldolase. Potency, µM (highest dose often 59.6 µM), hits mostly inhibitors. actives 0.71% (n = 290,000). purified Giardia FBPA; further: nearly all actives have a fitted effect of over 55% in size
Target sequence (A8B2U2 whole entry, looked up): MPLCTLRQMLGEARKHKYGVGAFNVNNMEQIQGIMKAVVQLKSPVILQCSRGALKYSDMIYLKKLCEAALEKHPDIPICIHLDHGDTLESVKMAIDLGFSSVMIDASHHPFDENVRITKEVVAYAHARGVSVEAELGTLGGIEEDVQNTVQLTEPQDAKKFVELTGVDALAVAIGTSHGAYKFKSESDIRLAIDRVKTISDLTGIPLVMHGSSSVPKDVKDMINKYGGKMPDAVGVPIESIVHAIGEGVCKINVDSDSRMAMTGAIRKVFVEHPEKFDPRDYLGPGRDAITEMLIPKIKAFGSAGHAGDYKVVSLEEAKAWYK
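Giardia FBPA (40 nM reagent) was preincubated 10 min at RT with compound (up to 57.5 uM final), then substrate plus GAPDH/TPI/NAD/arsenate coupling system with diaphorase/resazurin was added; resorufin fluorescence (525/598 nm) was read after 20 min.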
Shiga toxin inh: inhibitors of Shiga toxin in Vero cells. inhibition, % at 38.7 µM. Vero cells, Shiga toxin protein synthesis inhibition reporter. actives 9.2% (n = 290,000). AID 2315; in the data active means inhibition mostly above about 28%, no sharp cut-off; inactive means mostly below about 43%
Sm TGR block: blocks Schistosoma mansoni thioredoxin glutathione reductase; Q962Y6; actives 3% (n = 360,000); purified TGR, DTNB reduction, TNB absorbance 405 nm; Potency, µM (doses to about 114 µM), most hits filed as inhibitors; further: nearly all actives have a fitted effect of over 60% in size
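Kinetic colorimetric format: TGR-catalysed, NADPH-driven DTNB reduction monitored via TNB absorbance. Enzyme dispensed at 20 nM; compound exposure 15 min at room temperature before reaction start.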
CHX counter: affects cycloheximide protein synthesis inhibition readout, counter-screen | AID 2314 | max response, % | actives 12% (n = 300,000) | cell reporter, cycloheximide protein synthesis inhibition counterscreen; in the data active means max response mostly above about 13%, no sharp cut-off; inactive means mostly below about 14%; further: read at 38.3 µM for the half of the compounds with a filed dose
Tb PYK inh: blocks Trypanosoma brucei pyruvate kinase | Q57TT1 | TbPYK enzyme, Kinase-Glo Plus ATP luminescence, 45 min | Potency, µM (highest dose often 76.8 µM), hits mostly inhibitors | actives 0.12% (n = 410,000); further: nearly all actives have a fitted effect of over 50% in size
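Glycolytic pyruvate kinase of T. brucei was incubated with substrate, test compound and 130 uM ADP for 45 minutes at room temperature. Luminescent Kinase-Glo Plus signal was measured after 10 minutes.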
Each line names hits and unclear results; the compound was inactive in the other large screens; ! = not active in a repeat. Unless noted, the call rests on the fitted dose curve; in most records, active means well fitted curve in the direction sought with a large enough effect; inconclusive means small, poorly fitted or top-dose-only effect, or another doubt; inactive means no such curve, though single readings can be large; an effect the other way counts as inactive or inconclusive.

O=C(NNC(=O)c1ccccc1OCc1ccccc1)c1ccccc1F	Shiga toxin inh 73, CHX counter 69
CCCN1C(=O)C(Cc2nc3ccccc3c(=O)n2CC)c2cc(Br)ccc21 (configuration not stated)	none (no result: LmPK inhibitor, FBPA Giardia inh, Shiga toxin inh, CHX counter)
COc1ccc(C(=O)NC(=S)Nc2ccccc2[N+](=O)[O-])cc1OC	FBPA Giardia inh inconclusive
CC(=O)c1c(C)nc(Nc2nc3ccccc3s2)nc1C	Shiga toxin inh 98, CHX counter 68
COC(=O)CCc1nc2ccccc2nc1OC	none
COc1ccc(NC(=O)C2Cc3ccccc3CN2C(=O)c2ccccc2)cn1 (configuration not stated)	FBPA Giardia inh inconclusive
Cc1cc(C(=O)N/N=C/c2cccc([N+](=O)[O-])c2)c(C)o1	none
O=C(CCNS(=O)(=O)c1ccccc1)NCC1CCCCC1	none (no result: LmPK inhibitor, FBPA Giardia inh, Shiga toxin inh, CHX counter)
O=C(Oc1oc(-c2ccco2)nc1C=Nc1ccc(Cl)cc1)c1ccco1	Shiga toxin inh 51, Sm TGR block inconclusive, CHX counter 23
CCCc1ccc2oc(C(=O)N(C)Cc3nccs3)c(C)c2c1	Shiga toxin inh 117, CHX counter 56 (no result: FBPA Giardia inh)
O=C1CCN(CCc2ccccc2)CCN1C(CSc1ccc(Br)cc1)c1ccccc1 (configuration not stated)	CHX counter 33 (no result: LmPK inhibitor, Sm TGR block, Tb PYK inh)
CC(=O)Nc1ccc(C(=O)Nc2cccc(S(=O)(=O)N(C)c3ccccc3)c2)cc1	none (no result: LmPK inhibitor, FBPA Giardia inh, Shiga toxin inh, CHX counter)
Cc1ccc(NC(=O)Nc2ccon2)cc1Cl	Shiga toxin inh 50, CHX counter 28
CC(C)(C)C(=O)NC(=O)Nc1ccccc1C(F)(F)F	CHX counter 11
O=S(=O)(CC(CN1CCCCC1)N1CCCCC1)c1ccccc1 (configuration not stated)	CHX counter 27.2
CCn1c(CNC(=O)c2cccnc2)cc2ccccc21	none
COc1cc(/C=N\NC(=O)c2ccccc2F)ccc1Oc1ccc([N+](=O)[O-])cn1	CHX counter 15.8
CC(NC(=O)c1ccc(C23CC4CC(CC(C4)C2)C3)cc1)C(=O)O (configuration not stated)	none
COc1ccc2cc3cc(C(=O)NCCN4CCN(Cc5ccccc5)CC4)oc3nc2c1	none
CC(C)(C)c1ccc(S(=O)(=O)c2cnc(SCC(=O)Nc3ccc4c(c3)OCCO4)[nH]c2=O)cc1	none (no result: LmPK inhibitor, FBPA Giardia inh, Shiga toxin inh, CHX counter)
O=C(O)CCc1nc2ccccc2n(CCc2ccccc2)c1=O	Sm TGR block 40µM
CC(C)(C)OC(=O)COc1ccc(/C=N/NC(=O)CN2CCCCC2)cc1	Shiga toxin inh 88, CHX counter 45
COc1ccc(-c2cc(C(=O)OCC(=O)N(C)C)c3ccccc3n2)cc1	CHX counter 26
CC(C)Oc1cccc(-c2cc(C(=O)NN3CCOCC3)c3ccccc3n2)c1	CHX counter 12 (no result: FBPA Giardia inh)
O=C(Nc1cc(Br)ccc1O)c1cc(-c2ccc3c(c2)OCO3)on1	Shiga toxin inh 76.5, CHX counter 14.8
CC(/C=N/Nc1nc2ccccc2[nH]1)=C\c1ccccc1	CHX counter 23
Cn1c(CCNC(=O)c2ccco2)nc2cc(NC(=O)c3ccco3)ccc21	Shiga toxin inh 48.6, Sm TGR block inconclusive, CHX counter 22.5
CC(=O)c1c(C)[nH]c(C(=O)COC(=O)c2c(-c3ccccc3)noc2C)c1C	none (no result: LmPK inhibitor, FBPA Giardia inh, Shiga toxin inh, Sm TGR block, CHX counter)
COc1ccc(N2CCN(S(=O)(=O)CCNC(=O)COc3ccccc3F)CC2)cc1	none (no result: LmPK inhibitor, FBPA Giardia inh, Shiga toxin inh, CHX counter)
O=C(NC(=O)c1ccccc1)Nc1ccc(-c2cnco2)cc1	Shiga toxin inh 63, CHX counter 32
CN(C(=O)c1cc(-c2ccc3c(c2)OCO3)on1)c1ccccc1	Shiga toxin inh 95.0, CHX counter 33.7
COc1ccc(CNC(=O)CCc2c(C)c3cc4c(C)c(C)oc4cc3oc2=O)cc1OC	none (no result: LmPK inhibitor, FBPA Giardia inh, Shiga toxin inh, CHX counter)
CCOC(=O)c1csc(-c2ccc(OC)c(OC)c2)n1	none
CCCCOC(=O)c1ccc(NC(=O)C(CCS(C)(=O)=O)NC(C)=O)cc1 (configuration not stated)	none
COc1ccc(Oc2ncc3ncc(=O)n(Cc4ccc(F)cc4)c3n2)cc1	none (no result: LmPK inhibitor, Shiga toxin inh, Sm TGR block, CHX counter)
O=C(c1ccccc1)C1OC1C(=O)c1ccccc1 (configuration not stated)	none (no result: LmPK inhibitor, FBPA Giardia inh, Shiga toxin inh, Sm TGR block, CHX counter)
COc1cc(NC(=O)Cn2c(-c3ccccc3)cc(C(C)=O)c2C)cc(OC)c1	none (no result: LmPK inhibitor, FBPA Giardia inh, Shiga toxin inh, CHX counter)
CN(c1cccc(NC(=O)CCSc2ccccc2)c1)S(C)(=O)=O	Shiga toxin inh 35, CHX counter 38
O=C(NCCCCc1ccccc1)c1cccc(Br)c1	CHX counter 15
c1ccc2c(c1)Cn1nnnc1-2	none
CC(=O)c1ccc(NC(=O)C(C)OC(=O)c2cccc(-n3cnnn3)c2)cc1 (configuration not stated)	none (no result: LmPK inhibitor, FBPA Giardia inh, Shiga toxin inh, CHX counter)
CCCCc1ccc(NC(=O)N[C@@H](C)C(=O)O)cc1	none
CCOc1ccc(CN2CCNC(=O)C2CC(=O)N(C)C2CCCCC2)cc1 (configuration not stated)	Sm TGR block inconclusive
O=C(CSc1ncnc2c1oc1ccccc12)Nc1ccccc1F	none
